From PubChem BioAssay come the findings set out here.

In assay [1] the test system is PRMT1 (protein arginine N-methyltransferase 1). Nature of the assay: PRMT1 binders on small-molecule microarrays, primary screen, biochemical, small-molecule microarray, 635 nm fluorescence (AID 1088).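 Also: binding of Prmt1 protein to compounds spotted on small-molecule microarray slides.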 As to conditions: small-molecule microarray binding, higher = more signal.
Assay [2] can be described thus: yeast growth modulation, basal conditions, primary screen, YJM789 clinical isolate, OD600, 24 h (AID 1089).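 Also: growth of clinical yeast isolate S. cerevisiae YJM 789 seeded 1000 cells per well; test concentration not given here.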 Particulars: S. cerevisiae YJM789 growth, higher = more signal, called active from +8 up or from −8 down.
Assay [3] is described as follows: fission yeast growth modulation, primary screen, strain 972, OD600, 24 h, no modulator (AID 1090).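 Also: basal condition with compound alone and no growth modifier present; test concentration not given here.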 As to conditions: S. pombe 972 growth, higher = more signal, called active from +8 up or from −8 down.
Assay [4] in a line: S. cerevisiae growth modulation with rapamycin, primary screen, strain BY4716, OD600, 96 h (AID 1091). Also: test concentration not given here. As to conditions: higher = more signal, called active from +8 up or from −8 down.
For assay [5], the target named is Torsin-1A-interacting protein 2 (Homo sapiens) (UniProt Q8NFQ8). In words: LULL1 binders on small-molecule microarray, primary screen, cell lysate, human LULL1 lysate, 635/667 nm fluorescence (AID 1092).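 Also: probe is lysate of COS7 cells overexpressing human LULL1; score merges per-feature 667 nm fluorescence with signal-to-noise.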 As to conditions: hLULL1 lysate binding, 635 nm fluorescence, higher = more signal.
Torsin-1A-interacting protein 2 (Homo sapiens), sequence (Q8NFQ8 whole entry, looked up): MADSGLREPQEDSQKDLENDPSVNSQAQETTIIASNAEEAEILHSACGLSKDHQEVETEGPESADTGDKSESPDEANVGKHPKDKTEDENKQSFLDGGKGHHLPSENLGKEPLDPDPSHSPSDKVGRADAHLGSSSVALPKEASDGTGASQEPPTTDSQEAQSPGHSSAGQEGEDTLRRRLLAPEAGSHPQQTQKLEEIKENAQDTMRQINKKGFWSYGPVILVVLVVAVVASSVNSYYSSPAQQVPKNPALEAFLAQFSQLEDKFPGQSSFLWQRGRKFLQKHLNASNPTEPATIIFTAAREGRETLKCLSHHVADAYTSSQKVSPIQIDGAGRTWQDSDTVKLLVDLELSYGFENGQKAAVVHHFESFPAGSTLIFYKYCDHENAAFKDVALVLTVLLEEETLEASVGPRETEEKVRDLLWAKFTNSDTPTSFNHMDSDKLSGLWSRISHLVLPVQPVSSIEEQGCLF
Assay [6] in a line: E. coli growth modulation, two-sided OD650, primary screen, E. coli filamentation project, strain DRC41, 24 h (AID 1093).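 Also: MC1000 strain lacking acrAB efflux and sulA so SOS filamentation is blocked; test concentration not given here.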 As to conditions: OD650, 24 h, higher = more signal, called active from +8 up or from −8 down.
Assay [7] in a line: small-molecule microarray binders of probe aLefty2, primary screen, biochemical, biotinylated probe, 635/667 nm fluorescence (AID 1094).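 Also: score merges spot fluorescence near 667 nm with spot signal-to-noise ratio.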 As to conditions: higher = more signal.
In assay [8] the test system is Noggin (protein binding on small-molecule microarray). In words: Noggin binders on small-molecule microarray, primary screen, biochemical, 635/667 nm fluorescence (AID 1095).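 Also: score merges 667 nm feature fluorescence with signal to noise over triplicate slides.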 As to conditions: 635 nm fluorescence, higher = more signal.
Assay [9] has as its target Neurogenic locus notch homolog protein 3 (Homo sapiens) (UniProt Q9UM47). Nature of the assay: NOTCH3 binders on small-molecule microarray, primary screen, biochemical, 635/667 nm fluorescence (AID 1096). Particulars: NOTCH3 binding, 635 nm fluorescence, higher = more signal.
The nature of assay [10]: small-molecule microarray binders of probe aEGFR, primary screen, biochemical, biotinylated probe, 635/667 nm fluorescence (AID 1097).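 Also: probe is a biotinylated anti-EGFR antibody binding compounds printed on slides; score combines fluorescence near 667 nm and signal to noise of each spot.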 Particulars: higher = more signal.

Calls of active or inactive are those of the source.

Neurogenic locus notch homolog protein 3 (Homo sapiens), sequence (Q9UM47 whole entry, looked up): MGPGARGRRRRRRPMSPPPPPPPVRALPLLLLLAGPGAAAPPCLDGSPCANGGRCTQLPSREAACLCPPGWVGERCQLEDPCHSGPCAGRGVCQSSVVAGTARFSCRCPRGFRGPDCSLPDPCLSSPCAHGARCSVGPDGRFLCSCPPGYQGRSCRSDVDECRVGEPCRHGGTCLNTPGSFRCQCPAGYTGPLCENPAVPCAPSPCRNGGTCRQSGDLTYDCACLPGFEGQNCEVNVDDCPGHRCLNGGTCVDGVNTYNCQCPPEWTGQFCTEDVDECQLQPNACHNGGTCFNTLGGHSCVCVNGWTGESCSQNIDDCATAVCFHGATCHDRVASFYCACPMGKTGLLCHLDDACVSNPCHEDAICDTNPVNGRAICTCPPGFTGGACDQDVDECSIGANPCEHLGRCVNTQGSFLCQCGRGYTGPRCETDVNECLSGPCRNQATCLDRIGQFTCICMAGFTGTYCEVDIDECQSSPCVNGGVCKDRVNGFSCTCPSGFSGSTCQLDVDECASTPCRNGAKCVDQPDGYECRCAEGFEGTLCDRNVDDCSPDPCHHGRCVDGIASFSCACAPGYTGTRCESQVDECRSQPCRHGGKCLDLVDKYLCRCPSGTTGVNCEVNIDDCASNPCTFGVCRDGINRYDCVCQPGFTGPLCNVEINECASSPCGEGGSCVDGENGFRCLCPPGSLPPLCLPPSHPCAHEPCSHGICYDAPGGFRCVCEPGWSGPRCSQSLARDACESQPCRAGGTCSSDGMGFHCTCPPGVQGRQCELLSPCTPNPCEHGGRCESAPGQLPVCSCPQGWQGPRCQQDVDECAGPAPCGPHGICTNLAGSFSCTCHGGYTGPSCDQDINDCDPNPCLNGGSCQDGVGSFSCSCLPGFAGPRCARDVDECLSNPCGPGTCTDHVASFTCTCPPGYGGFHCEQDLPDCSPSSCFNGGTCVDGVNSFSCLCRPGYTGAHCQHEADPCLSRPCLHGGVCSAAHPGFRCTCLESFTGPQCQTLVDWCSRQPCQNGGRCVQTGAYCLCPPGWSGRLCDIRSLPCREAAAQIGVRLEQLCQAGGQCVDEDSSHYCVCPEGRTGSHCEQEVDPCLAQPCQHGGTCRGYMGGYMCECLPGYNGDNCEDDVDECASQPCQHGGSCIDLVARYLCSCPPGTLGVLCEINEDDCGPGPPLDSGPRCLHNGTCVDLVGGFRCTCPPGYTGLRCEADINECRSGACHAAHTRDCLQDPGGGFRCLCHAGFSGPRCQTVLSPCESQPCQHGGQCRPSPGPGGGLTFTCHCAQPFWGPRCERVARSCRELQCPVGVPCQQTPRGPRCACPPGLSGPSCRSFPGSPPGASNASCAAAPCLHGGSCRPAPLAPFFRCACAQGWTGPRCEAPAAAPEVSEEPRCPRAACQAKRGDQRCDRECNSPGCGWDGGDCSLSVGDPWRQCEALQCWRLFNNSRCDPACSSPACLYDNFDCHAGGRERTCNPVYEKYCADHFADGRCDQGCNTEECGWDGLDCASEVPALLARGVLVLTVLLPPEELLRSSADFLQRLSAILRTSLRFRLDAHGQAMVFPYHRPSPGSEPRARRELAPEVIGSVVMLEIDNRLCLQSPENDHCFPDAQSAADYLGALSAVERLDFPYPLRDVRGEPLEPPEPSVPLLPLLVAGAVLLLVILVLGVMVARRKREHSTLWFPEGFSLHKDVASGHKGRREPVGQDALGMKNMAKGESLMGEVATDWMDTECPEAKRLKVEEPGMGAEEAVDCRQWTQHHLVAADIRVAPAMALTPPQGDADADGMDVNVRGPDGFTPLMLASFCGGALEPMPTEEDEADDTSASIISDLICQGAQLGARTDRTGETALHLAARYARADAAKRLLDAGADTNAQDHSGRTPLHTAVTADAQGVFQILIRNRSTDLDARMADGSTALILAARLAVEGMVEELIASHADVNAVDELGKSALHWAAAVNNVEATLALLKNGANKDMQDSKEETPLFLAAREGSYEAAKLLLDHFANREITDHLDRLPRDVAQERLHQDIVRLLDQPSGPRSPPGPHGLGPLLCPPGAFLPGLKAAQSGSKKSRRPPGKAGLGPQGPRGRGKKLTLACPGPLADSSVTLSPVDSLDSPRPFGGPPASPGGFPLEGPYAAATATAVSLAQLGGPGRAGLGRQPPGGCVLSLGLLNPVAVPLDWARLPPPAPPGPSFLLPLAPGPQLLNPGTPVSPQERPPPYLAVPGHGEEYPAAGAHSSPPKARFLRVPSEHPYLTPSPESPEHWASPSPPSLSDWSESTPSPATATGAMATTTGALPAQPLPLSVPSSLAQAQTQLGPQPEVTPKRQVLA

On to `[N-]=[N+]=NCc1ccccc1C[C@@]1(C(=O)N2CCCCC2)N=C(c2ccc(OCCCO)cc2)O[C@@H]1c1ccccc1CN=[N+]=[N-]`, for which the composite z-score in [1] is 1.28; in assay [5] it was 2.46; in assay [7] it was 0.154; in assay [8], -0.147; in [9] it was 0.278; in assay [10], -0.0833. For the same compound, the z-score in [2] is -0.364 (inactive); in [3], 0.78 (inactive); in assay [4], 25.9 (active); in assay [6], 0.76 (inactive).
With `C=C(CCCC)C(=O)CC[C@H](OC(=O)c1ccccc1-c1ccccc1C(=O)O)c1ccccc1OCCO`, the composite z-score was 0.774 in [1]; 0.189 in assay [5]; -0.183 in assay [7]; 0.512 in [8]; -0.025 in assay [9]; -0.162 in [10]. Also, the z-score in assay [2] is 0.604 (inactive); in assay [3], -0.659 (inactive); in [4], -0.918 (inactive); in assay [6], 1.07 (inactive).
On to `CCCCCN1CC=CC23O[C@@H]4C=CCOC(=O)[C@@H]4[C@H]2C(=O)N(CCO)[C@@H]3C1=O` (stereo not given in full), for which the composite z-score in assay [1] was 0.487; in assay [5] it was 2.35; in assay [7], -0.244; in assay [8], -1.25; in assay [9], -0.195; in assay [10], -0.235. In addition, the z-score in assay [2] is 0.15 (inactive); in assay [3], -0.178 (inactive); in assay [4], -0.175 (inactive); in [6], -0.229 (inactive).
For the compound `CC1CC/C=C\[C@H]2OC34C=CCN(C(C)(C)C)C(=O)[C@H]3N(C(CO)C(C)C)C(=O)[C@@H]4C2C(=O)O1` (stereo not given in full), the composite z-score in assay [1] was -0.447; in assay [5] it was 2.5; in [7] it was -0.147; in assay [8], 0.476; in [9] it was 0.551; in assay [10], -0.0968. The z-score was -1.38 (inactive) in assay [2], -0.429 (inactive) in [3], -0.851 (inactive) in assay [4] and -0.515 (inactive) in assay [6].
With `COCCCNC(=O)[C@@]1(Sc2ccc(C)cc2)CC(=O)N(Cc2ccccc2Cl)[C@@H]1c1ccc(CO)cc1I`, the composite z-score in assay [1] was -0.76; in assay [5], 1.04; in [7], -0.0654; in assay [8] it was -0.691; in [9] it was -0.318; in assay [10], -0.249. Besides, the z-score in assay [2] is -0.89 (inactive); in assay [3] it was -2.01 (inactive); in assay [4] it was 0.0449 (inactive); in [6], 0.668 (inactive).
Take `C=CCNC(=O)[C@H]1[C@@H]2C(=O)O[C@@H](c3ccccc3)[C@@H](c3ccccc3)N2[C@@H](c2ccc(OCCO)cc2)[C@]12C(=O)Nc1ccc(C#CCNC(N)=O)cc12`: the composite z-score in assay [1] turned out to be 1.56; in [5], 1.98; in assay [7], 0.155; in [8], 1.1; in [9], 1.07; in assay [10], 0.0562. Further, the z-score in assay [2] is 2.34 (inactive); in [3], 1.48 (inactive); in assay [4], 4.76 (inactive); in assay [6] it was 0.714 (inactive).
As for `O=C1C2C=CC(C(O)c3ccc4c(c3)OCO4)N(Nc3ccccc3)C2C(=O)N1c1ccccc1` (stereo not given), the composite z-score was 1.46 in [1]; 3.05 in assay [5]; 0.266 in assay [7]; -0.0526 in [8]; 1.1 in assay [9]; 0.11 in [10]. Besides, the z-score is -0.293 (inactive) in assay [2], 0.292 (inactive) in assay [3], 0.593 (inactive) in assay [4] and -0.784 (inactive) in [6].
For `C=C[C@@H](C)[C@H](O)c1ccc(OCCO)cc1`, the composite z-score in assay [1] was -0.365; in [5], 1.14; in assay [7] it was -0.225; in assay [8] it was -1.34; in [9], -0.743; in [10] it was -0.37. For the same compound, the z-score is 0.217 (inactive) in [2], -0.297 (inactive) in assay [3], -0.0577 (inactive) in [4] and -0.0261 (inactive) in assay [6].
Take `COc1ccc([Si](C)(C)[C@H]2[C@H](CCO)O[C@@]3(C(=O)N(Cc4ccccc4)c4ccc(N5C(=O)c6ccccc6Oc6ccccc65)cc43)[C@@H]2C)cc1`: the composite z-score is 1.12 in assay [1]; 1.94 in assay [5]; -0.114 in assay [7]; -0.355 in [8]; 0.427 in [9]; -0.174 in assay [10]. The z-score in [2] is -0.234 (inactive); in assay [3] it was 0.723 (inactive); in assay [4], 4.27 (inactive); in assay [6], 1.25 (inactive).
For the compound `NCCCCCNC(=O)[C@H]1C[C@H]2C(=O)N[C@@H](Cc3ccccc3)C(=O)N2[C@H]1c1ccc(O)cc1`, the composite z-score was determined as 0.584 in [1]; 1.92 in assay [5]; 0.887 in assay [7]; 0.521 in assay [8]; 0.423 in assay [9]; 0.151 in assay [10]. Besides, the z-score was 0.5 (inactive) in assay [2], -0.335 (inactive) in assay [3], -0.578 (inactive) in assay [4] and 0.0565 (inactive) in [6].
`CCCCCCCCCCC(O)C1C=CC2C(=O)N(c3ccccc3)C(=O)C2N1Nc1ccccc1F` (stereo not given): the composite z-score in [1] was 0.545; in [5] it was 1.59; in assay [7] it was -0.0713; in [8] it was -1.47; in assay [9], -0.277; in [10], -0.0576. Further, the z-score in assay [2] is 0.536 (inactive); in assay [3] it was 0.849 (inactive); in assay [4], 1.62 (inactive); in [6], -1.47 (inactive).
On to `COc1ccc([Si](C)(C)[C@H]2[C@H](CCO)O[C@@]3(C(=O)N(Cc4ccc(N5C(=O)c6ccccc6Oc6ccccc65)cc4)c4ccccc43)[C@@H]2C)cc1`, for which the composite z-score in assay [1] is 0.263; in [5], 0.822; in assay [7], 0.0004; in assay [8], -1.01; in assay [9] it was -0.532; in assay [10] it was 0.0125. Also, the z-score is 2.1 (inactive) in assay [2], -1.25 (inactive) in [3], 22.7 (active) in [4] and 0.511 (inactive) in [6].
Regarding `CN1C=C(C(=O)OCCS(C)(=O)=O)C(C(=O)OCCS(C)(=O)=O)=CC(c2ccc(CO)cc2)=CC1c1cccs1` (stereo not given), the composite z-score in assay [1] was 0.568; in assay [5], 2.01; in [7] it was -0.116; in [8], 0.484; in assay [9], 0.407; in assay [10], -0.0594. The z-score in assay [2] was 0.379 (inactive); in assay [3], -3.74 (inactive); in assay [4], 0.148 (inactive); in assay [6], 0.326 (inactive).
Turning to `C=C(C)[C@@H]1CC=C(C(O)C2C=CC3C(=O)N(c4ccccc4)C(=O)C3N2Nc2ccc(C#N)cc2)CC1` (stereo not given in full), the composite z-score is 1.54 in assay [1]; 3.33 in assay [5]; 0.386 in assay [7]; 0.35 in assay [8]; 1.04 in assay [9]; 0.0717 in assay [10]. Also, the z-score in assay [2] is 0.188 (inactive); in assay [3] it was 0.369 (inactive); in [4], 4.16 (inactive); in [6], -1.9 (inactive).
In the case of `COC(=O)C1=CC(CCCO)=CC(c2ccc(CN3CCCC3)cc2)N(Cc2cc3c(cc2Br)OCO3)C=C1C(=O)OC` (stereo not given), the composite z-score was 1.57 in [1]; 3.5 in assay [5]; 0.639 in assay [7]; 0.719 in [8]; 1.01 in assay [9]; 0.481 in assay [10]. The z-score in assay [2] was -0.622 (inactive); in assay [3], -1.23 (inactive); in [4] it was -0.371 (inactive); in assay [6] it was -0.327 (inactive).
Regarding `CCOC(=O)C1=C[C@@H](c2ccccc2)N(S(=O)(=O)c2ccc(C)cc2)[C@H]1c1ccccc1`, the composite z-score in assay [1] was 0.712; in assay [5], 0.91; in assay [7], -0.0113; in [8], 0.0762; in assay [9] it was 0.552; in assay [10], -0.112. For the same compound, the z-score in [2] is -1.27 (inactive); in [3], 0.517 (inactive); in assay [4], 0.958 (inactive); in [6], 0.6 (inactive).
`C=CCC(OC(C)=O)[C@@H]1[C@@H](N(Cc2ccc(-c3ccccc3)cc2)C(=O)c2ccc(C)cc2)c2cc(OCCCO)ccc2N1C(=O)Cc1ccc2ccccc2c1` (stereo not given in full): the composite z-score was 0.543 in assay [1]; 0.51 in assay [5]; -0.0042 in assay [7]; -0.0965 in assay [8]; 0.187 in assay [9]; -0.126 in [10]. In addition, the z-score in [2] was -2.04 (inactive); in assay [3], -0.71 (inactive); in [4] it was -0.633 (inactive); in assay [6] it was 1.64 (inactive).
On to `O=C1OCCC/C=C\[C@H]2OC34C=CCN(c5ccc6ccccc6c5)C(=O)[C@H]3N(CCCO)C(=O)[C@@H]4C12` (stereo not given in full), for which the composite z-score in assay [1] was 0.463; in assay [5], 0.969; in [7], -0.091; in assay [8] it was -0.534; in assay [9], 0.0065; in assay [10] it was -0.195. Besides, the z-score in assay [2] is -1.59 (inactive); in [3] it was -0.647 (inactive); in assay [4], -0.597 (inactive); in [6], -0.377 (inactive).
